Reference: PubChem BioAssay (NCATS)
Results filed as inconclusive are left out. Active and inactive are the calls of the source. Calls come from the whole dose curve; as a rule, active = well fitted cell-killing curve with a large enough effect; inconclusive = small, poorly fitted or top-dose-only effect, or effect the other way; inactive = no such curve, though single readings can be large or run the other way.

assay: Cell Viability - LYMP2-004 (AID 966); settings: LYMP2-004 lymphoblastoid cell viability, qHTS; series mostly up to 92.2 µM; note: nearly all actives have a fitted effect of over 65% in size
Excerpt: NIH Chemical Genomics Center [NCGC]
NIH Molecular Libraries Screening Centers Network [MLSCN]
National Institutes of Environmental Health Sciences [NIEHS]
National Toxicology Program [NTP]
We have developed a 1536-well cell-based assay for quantitative high throughput screening (qHTS) against a number of cell lines to determine in vitro cytotoxicity of small molecules. This particular assay uses a human lymphoblastoid cell line (LYMP2-004) purchased from Coriell Institute for Medical Research.
NCGC Assay Protocol Summary:
The CellTiter-Glo luminescent cell viability assay (Promega) is a homogeneous method to measure the number of viable cells in culture. The end point readout of this assay is based on quantitation of intracellular ATP, an indicator of metabolic activity, using the luciferase reaction. Luciferase catalyzes the oxidation of beetle Luciferin to oxyluciferin and light in the presence of ATP. The luminescent signal is proportional to amount of ATP present.
Using the CellTiter-Glo luminescent cell viability assay, the amount of cellular ATP was measured in the lymphoblastoid cell line with complete culture medium following compound treatment for 24 hours. The assay was performed in opaque white Kalypsys 1536-well plates. In the screen, tetraoctylammonium bromide was used as positive control. Library compounds were measured for their ability to cause acute toxicity in the cell line, as reflected by a decrease in intracellular ATP levels, in a concentration-dependent manner. […] AC50 values were determined from concentration-response data modeled with the standard Hill equation.
qHTS protocol for CellTiter Glo lymphoblastoid cellular assay
[Step] [Parameter] [Value] [Description]
1. Reagent; 5 uL; 2500 lymphoblastoid cells/well
2. Time; 5 hr; 37 C incubation
4. Controls; 23 nL; Tetraoctylammonium bromide 6.4pM to 92 uM
5. Time; 24 hr; 37 C incubation
6. Reagent; 5 uL; CellTiter Glo reagent
7. Time; 30 min; Room Temperature
8. Detection; Luminescence; Viewlux plate reader
Keywords: cell viability, cytotoxicity, lymphoblastoid cell line, luminescence, NTPHTS, NTPHTS_NCGC, NIEHS, DSSTox, MLSMR, MLSCN, NIH Roadmap, qHTS, NCGC

For `C[C@]12CCC(=O)C=C1CC[C@@H]1[C@@H]2CC[C@@]2(C)[C@H]1CC[C@]2(C)O`, which outcome is on record?
Its outcome is “inactive”.

With `CCOC(=O)CC(SP(=S)(OC)OC)C(=O)OCC` (configuration not stated) as the molecule, how does the outcome read?
The outcome was “inactive”.

For `CN1C[C@H](C(=O)N[C@]2(C)O[C@@]3(O)[C@@H]4CCCN4C(=O)[C@H](Cc4ccccc4)N3C2=O)C=C2c3cccc4[nH]cc(c34)C[C@H]21`, which outcome is on record?
Its outcome is “inactive”.

Which outcome does the source give for `CCCC(C)(COC(N)=O)COC(N)=O` here?
Its outcome is “inactive”.

Which outcome does the source give for `C[C@]1(O)CC[C@H]2[C@@H]3CCC4=CC(=O)CC[C@]4(C)[C@@]3(F)[C@@H](O)C[C@@]21C` here?
The outcome was “inactive”.

With `Clc1ccc(C(c2ccc(Cl)cc2)C(Cl)(Cl)Cl)cc1` as the molecule, how does the outcome read?
The outcome was “inactive”.

For `Nc1ccccc1C(=O)O`, which outcome is on record?
The outcome was “inactive”.

With `CCC(C)(C)c1ccc(O)cc1` as the molecule, how does the outcome read?
Its outcome is “inactive”.

Which outcome does the source give for `NCCc1ccc(O)cc1` here?
The outcome was “inactive”.

Which outcome does the source give for `C[C@]12CCC(=O)C=C1CC[C@@H]1[C@@H]2CC[C@]2(C)C(=O)CC[C@@H]12` here?
Its outcome is “inactive”.

Which outcome does the source give for `COP(=S)(OC)Oc1ccc(SC)c(C)c1` here?
The outcome was “inactive”.

For `COc1cc(OC)c(OC)cc1C=O`, which outcome is on record?
The outcome was “inactive”.

With `CC(C)c1cccc(C(C)C)c1O` as the molecule, how does the outcome read?
Its outcome is “inactive”.

For `COC(=O)C(c1ccccc1)C1CCCCN1` (configuration not stated), which outcome is on record?
The outcome was “inactive”.

For `Nc1ccccc1`, which outcome is on record?
The outcome was “inactive”.

Which outcome does the source give for `O=P1(N(CCCl)CCCl)NCCCO1` (configuration not stated) here?
The outcome was “inactive”.

Which outcome does the source give for `CC(C)NC(C)C` here?
The outcome was “inactive”.
